The values below come from PubChem BioAssay (NCATS).

A short description of test [1]: Primary qHTS for inhibitors of nuclear receptor binding SET domain protein 2 (NSD2) in an isogenic RCH-ACV NSD2 p.E1099K mutant (9B) (AID 1645876).
Test [2] can be described thus: Primary qHTS for inhibitors of nuclear receptor binding SET domain protein 2 (NSD2) in an RCH-ACV wild type WT cells (2C) (AID 1645877). (In general: qHTS replaces the single test concentration by a dilution series.)

Each structure is given as a SMILES string. Records with an inconclusive call do not appear. Values without a mark were called inactive. Active and inactive are the calls of the source. The call rests on the fitted dose curve; in most records, active means well fitted curve in the direction sought with a large enough effect; inconclusive means small, poorly fitted or top-dose-only effect, or another doubt; inactive means no such curve, though single readings can be large; an effect the other way counts as inactive or inconclusive.
Further: nearly all actives have a fitted effect of over 70% in size.
On the % scale 0 is the no-effect control and ±100 the full control effect.

For the compound `COC1=Cc2c(nc3n(c2=O)C(C)C(=O)NC3(O)C(C)C)OC=C1` (stereo not drawn), the Potency entry in test [1] and in test [2] was “inactive” in each case.

As for `CC1(C)CCCC2(C)C1C(O)C=C(CO)C2(O)C(=O)O` (stereo not drawn), the Potency result in test [1] and in test [2] was “inactive” each time.

With `O=C1NCc2nc3ccccc3c(=O)n2C1Cc1c[nH]c2ccccc12` (stereo not drawn), the Potency entry in test [1] and in test [2] was “inactive” throughout.

For the compound `CC(=O)O[C@@]1(C)C[C@@H](O)[C@]2(O)C=CO[C@@H](O[C@@H]3O[C@H](CO)[C@@H](O)[C@H](O)[C@H]3O)[C@@H]21`, the Potency entry in test [1] and in test [2] was “inactive” throughout.

For the compound `COc1ccc(/C=C/C(=O)O[C@@H]2[C@@H](O)[C@H](C)O[C@@H](OC3C4C=COC(O[C@@H]5O[C@H](CO)[C@@H](O)[C@H](O)[C@H]5O)C4C4(CO)OC34)[C@@H]2O)cc1OC` (stereo partly drawn), the Potency entry in test [1] and in test [2] was “inactive” throughout.

In the case of `COC(=O)c1ccc(O[C@@H]2O[C@H](CO)[C@@H](O)[C@H](O)[C@H]2O)c(OC)c1`, the Potency result in test [1] and in test [2] was “inactive” throughout.

For `CC1OC(OC2C(CO)OC(OCC3OC(OC(=O)C45CCC(C)(C)CC4C4=CCC6C7(C)CCC(OC8OC(C(=O)O)C(O)C(OC9OC(CO)C(O)C(O)C9O)C8O)C(C)(C)C7CCC6(C)C4(C)CC5)C(O)C(O)C3O)C(O)C2O)C(O)C(O)C1O` (stereo not drawn), in test [1], the activity change, negative = viability loss is 0.172% [at 9.23 µM]. Moreover, the activity change, negative = cell killing in test [2] was -4.23% [at 9.23 µM].

In the case of `CCN(c1cc(C#CCN2CCOCC2)cc(C(=O)NCc2c(C)cc(C)[nH]c2=O)c1C)C1CCC(N(C)CCOC)CC1` (stereo not drawn), the Potency result in test [1] and in test [2] was “inactive” in each case.

As to `COc1c2c(c(C)c3c1C(=O)OC3)OC1(C)CC(O)C3(O)C(C)(C)OC(=O)CCC3(C)C1C2` (stereo not drawn), the Potency entry in test [1] and in test [2] was “inactive” throughout.
